Data published in the supplement of paper PMC10849652.
Targets with a hit are over-represented here; the source holds about 8,800 in all. About 0.5% of all pairs of compound and target were hits. A number with no mark means an inactive call.

Columns and labels:
Experiment in all cases: log2 fold change, soluble protein after heating vs DMSO (PISA); higher = thermal stabilisation; K562 lysate, 10 uM; active = over 0.2 and 3.5 SD of the protein, either way, in both replicates (recomputed)
vemurafenib = compound: CCCS(=O)(=O)Nc1ccc(F)c(C(=O)c2c[nH]c3ncc(-c4ccc(Cl)cc4)cc23)c1F [vemurafenib]
Outline: (§1)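 To prepare the extract, K562 pellets were dounce-homogenised in PBS pH 7.4 with 1 mM MgCl2, giving crude material at 1 mg/mL protein. This was treated with 10 μM compound for 30 min, then heated in aliquots for 3 min over 48°C-58°C before pooling and addition of NP-40 to 0.5% at 4°C. Centrifugation at 21,000xg for 90 min left soluble protein in the supernatant, which TMTpro 16plex LC-MS/MS quantified with equalised channel sums. Results are log-two fold changes in thermal stability compared with solvent controls, from duplicates.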

[1] = compound: CCCS(=O)(=O)Nc1ccc(F)c(C(=O)c2c[nH]c3ncc(Cl)cc23)c1F
Outline: as §1

barasertib = compound: CCN(CCCOc1ccc2c(Nc3cc(CC(=O)Nc4cccc(F)c4)[nH]n3)ncnc2c1)CCOP(=O)(O)O [barasertib]
Outline: as §1

[2] = compound: CC[C@@H]1C(=O)N(C)c2cnc(Nc3ccc(C(=O)NC4CCN(C)CC4)cc3OC)nc2N1C1CCCC1
Outline: as §1

volasertib = compound: CC[C@@H]1C(=O)N(C)c2cnc(Nc3ccc(C(=O)N[C@H]4CC[C@H](N5CCN(CC6CC6)CC5)CC4)cc3OC)nc2N1C(C)C [volasertib]
Outline: as §1

[3] = compound: CCn1c(C(=O)N(C2CC2)C2CC2)cc2c3c(ncn3C)c(Nc3cc(C)n(C)n3)nc21
Outline: as §1

[4] = compound: CCn1cc(-c2ccnc3[nH]c(-c4cccc(CN(C)C)c4)cc23)c(-c2ccc(NC(=O)N(C)C)cc2)n1
Outline: as §1

[5] = compound: CN1CCC(CNc2ccc3ncc(-c4cccc(OC(F)(F)F)c4)n3n2)CC1
Outline: as §1

saracatinib = compound: CN1CCN(CCOc2cc(OC3CCOCC3)c3c(Nc4c(Cl)ccc5c4OCO5)ncnc3c2)CC1 [saracatinib]
Outline: as §1

sotrastaurin = compound: CN1CCN(c2nc(C3=C(c4c[nH]c5ccccc45)C(=O)NC3=O)c3ccccc3n2)CC1 [sotrastaurin]
Outline: as §1

alvocidib = compound: CN1CC[C@H](c2c(O)cc(O)c3c(=O)cc(-c4ccccc4Cl)oc23)[C@H](O)C1 [alvocidib]
Outline: as §1

Tubastatin A = compound: CN1CCc2c(c3ccccc3n2Cc2ccc(C(=O)NO)cc2)C1 [Tubastatin A]
Outline: as §1

[6] = compound: CNC(=O)C1=CC=CC=C1NC2=NC(=NC=C2Cl)NC3=C(C=C(C=C3)N4CCOCC4)OC
Outline: as §1

defactinib = compound: CNC(=O)c1ccc(Nc2ncc(C(F)(F)F)c(NCc3nccnc3N(C)S(C)(=O)=O)n2)cc1 [defactinib]
Outline: as §1

[7] = compound: CNc1nc(-c2ccc3c(N)n[nH]c3c2)cc(N2C[C@@H](C(=O)NC3CCCCC3)CC[C@H]2C)n1
Outline: as §1

encorafenib = compound: COC(=O)N[C@@H](C)CNc1nccc(-c2cn(C(C)C)nc2-c2cc(Cl)cc(NS(C)(=O)=O)c2F)n1 [encorafenib]
Outline: as §1

[8] = compound: COC(=O)[C@H](CCSC)NC(=O)C1=C(C=C(C=C1)NC[C@H](CS)N)C2=CC=CC=C2
Outline: as §1

alisertib = compound: COc1cc(Nc2ncc3c(n2)-c2ccc(Cl)cc2C(c2c(F)cccc2OC)=NC3)ccc1C(=O)O [alisertib]
Outline: as §1

[9] = compound: COc1cc2nc(-c3cc(F)ccc3O)nc(N[C@@H]3CNC[C@H]3C(C)(C)O)c2cc1OC
Outline: as §1

gefitinib = compound: COc1cc2ncnc(Nc3ccc(F)c(Cl)c3)c2cc1OCCCN1CCOCC1 [gefitinib]
Outline: as §1

UniProt Q7Z6M1, sequence (Q7Z6M1 whole entry, looked up): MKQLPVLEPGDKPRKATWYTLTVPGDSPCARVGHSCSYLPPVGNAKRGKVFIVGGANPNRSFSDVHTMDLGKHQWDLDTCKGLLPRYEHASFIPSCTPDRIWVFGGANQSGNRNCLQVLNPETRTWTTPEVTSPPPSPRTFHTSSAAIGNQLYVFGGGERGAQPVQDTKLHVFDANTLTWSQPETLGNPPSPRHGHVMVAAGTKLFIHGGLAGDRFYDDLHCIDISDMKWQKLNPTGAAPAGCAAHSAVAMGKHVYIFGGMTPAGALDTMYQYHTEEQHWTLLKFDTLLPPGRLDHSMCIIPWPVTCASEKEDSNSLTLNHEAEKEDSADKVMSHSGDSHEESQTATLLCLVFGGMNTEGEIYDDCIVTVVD
UniProt Q9Y3Z3, sequence (Q9Y3Z3 whole entry, looked up): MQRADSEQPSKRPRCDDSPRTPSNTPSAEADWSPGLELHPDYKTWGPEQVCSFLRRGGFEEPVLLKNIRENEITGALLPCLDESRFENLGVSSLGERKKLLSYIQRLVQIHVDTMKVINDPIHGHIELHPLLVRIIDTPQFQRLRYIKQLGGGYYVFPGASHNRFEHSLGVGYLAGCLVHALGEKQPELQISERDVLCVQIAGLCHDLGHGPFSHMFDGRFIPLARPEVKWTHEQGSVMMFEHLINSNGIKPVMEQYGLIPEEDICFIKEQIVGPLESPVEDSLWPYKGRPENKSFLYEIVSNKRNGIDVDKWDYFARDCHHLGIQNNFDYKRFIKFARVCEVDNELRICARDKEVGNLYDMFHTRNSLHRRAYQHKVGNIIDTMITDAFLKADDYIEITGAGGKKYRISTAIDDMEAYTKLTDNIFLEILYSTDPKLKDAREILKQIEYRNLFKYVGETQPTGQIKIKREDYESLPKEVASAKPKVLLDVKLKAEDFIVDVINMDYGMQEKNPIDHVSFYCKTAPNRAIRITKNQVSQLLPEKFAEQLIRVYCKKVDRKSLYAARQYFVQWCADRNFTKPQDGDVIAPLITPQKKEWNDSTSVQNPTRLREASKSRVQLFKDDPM
UniProt Q53S08, sequence (Q53S08 whole entry, looked up): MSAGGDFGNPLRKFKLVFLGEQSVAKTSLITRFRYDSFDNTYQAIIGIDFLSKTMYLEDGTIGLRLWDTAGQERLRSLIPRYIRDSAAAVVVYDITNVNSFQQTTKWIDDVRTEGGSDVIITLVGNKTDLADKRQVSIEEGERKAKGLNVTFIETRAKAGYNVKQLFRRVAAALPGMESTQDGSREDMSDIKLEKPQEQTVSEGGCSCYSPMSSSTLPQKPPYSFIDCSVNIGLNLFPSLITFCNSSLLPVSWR
UniProt O43819, sequence (O43819 whole entry, looked up): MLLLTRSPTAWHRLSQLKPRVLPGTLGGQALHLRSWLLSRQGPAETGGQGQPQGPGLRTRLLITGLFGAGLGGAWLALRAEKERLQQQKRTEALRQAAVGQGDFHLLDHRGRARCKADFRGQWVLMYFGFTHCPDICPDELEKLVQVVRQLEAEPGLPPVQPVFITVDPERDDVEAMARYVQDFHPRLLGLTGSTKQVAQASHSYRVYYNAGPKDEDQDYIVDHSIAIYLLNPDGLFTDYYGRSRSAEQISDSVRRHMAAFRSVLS
UniProt Q86X10, sequence (Q86X10 whole entry, looked up): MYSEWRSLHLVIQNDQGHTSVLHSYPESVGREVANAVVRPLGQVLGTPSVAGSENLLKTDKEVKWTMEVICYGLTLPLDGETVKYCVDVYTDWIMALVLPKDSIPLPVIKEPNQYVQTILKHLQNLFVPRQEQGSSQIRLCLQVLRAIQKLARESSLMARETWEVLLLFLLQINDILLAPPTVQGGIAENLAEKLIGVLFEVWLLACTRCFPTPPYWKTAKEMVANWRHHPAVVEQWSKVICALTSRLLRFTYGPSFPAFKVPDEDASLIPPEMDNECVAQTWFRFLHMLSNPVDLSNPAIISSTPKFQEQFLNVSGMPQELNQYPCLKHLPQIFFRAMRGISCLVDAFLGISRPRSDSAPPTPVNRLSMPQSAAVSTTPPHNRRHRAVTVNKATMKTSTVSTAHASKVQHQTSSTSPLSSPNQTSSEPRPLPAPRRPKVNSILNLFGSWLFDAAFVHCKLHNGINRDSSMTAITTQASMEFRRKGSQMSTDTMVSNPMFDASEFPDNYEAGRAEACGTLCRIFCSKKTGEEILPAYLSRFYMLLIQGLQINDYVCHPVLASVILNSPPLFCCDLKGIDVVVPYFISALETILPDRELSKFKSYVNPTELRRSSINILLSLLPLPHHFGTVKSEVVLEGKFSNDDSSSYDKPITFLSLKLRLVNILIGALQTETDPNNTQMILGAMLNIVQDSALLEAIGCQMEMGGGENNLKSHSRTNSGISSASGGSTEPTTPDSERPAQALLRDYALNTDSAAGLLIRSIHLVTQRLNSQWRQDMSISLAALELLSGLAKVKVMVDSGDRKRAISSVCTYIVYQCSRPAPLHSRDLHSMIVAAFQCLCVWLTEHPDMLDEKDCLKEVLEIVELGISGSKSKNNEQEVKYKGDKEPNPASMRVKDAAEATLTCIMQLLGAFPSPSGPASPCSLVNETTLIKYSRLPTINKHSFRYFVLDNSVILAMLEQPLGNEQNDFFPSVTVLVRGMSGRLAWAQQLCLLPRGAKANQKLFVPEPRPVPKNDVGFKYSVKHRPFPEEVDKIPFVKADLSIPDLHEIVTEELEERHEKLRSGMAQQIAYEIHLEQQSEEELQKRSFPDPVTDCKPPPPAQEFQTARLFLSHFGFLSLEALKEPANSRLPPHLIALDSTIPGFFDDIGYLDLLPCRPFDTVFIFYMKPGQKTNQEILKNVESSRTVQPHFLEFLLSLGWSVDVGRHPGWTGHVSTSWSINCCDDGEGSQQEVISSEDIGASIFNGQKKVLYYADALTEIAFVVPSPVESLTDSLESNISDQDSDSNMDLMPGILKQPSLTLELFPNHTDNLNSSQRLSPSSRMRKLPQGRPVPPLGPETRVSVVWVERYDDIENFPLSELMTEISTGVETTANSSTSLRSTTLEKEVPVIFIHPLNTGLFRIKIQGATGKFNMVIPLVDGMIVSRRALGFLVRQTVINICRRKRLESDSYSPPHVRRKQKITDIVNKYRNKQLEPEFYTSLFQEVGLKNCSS
UniProt Q8NBX0, sequence (Q8NBX0 whole entry, looked up): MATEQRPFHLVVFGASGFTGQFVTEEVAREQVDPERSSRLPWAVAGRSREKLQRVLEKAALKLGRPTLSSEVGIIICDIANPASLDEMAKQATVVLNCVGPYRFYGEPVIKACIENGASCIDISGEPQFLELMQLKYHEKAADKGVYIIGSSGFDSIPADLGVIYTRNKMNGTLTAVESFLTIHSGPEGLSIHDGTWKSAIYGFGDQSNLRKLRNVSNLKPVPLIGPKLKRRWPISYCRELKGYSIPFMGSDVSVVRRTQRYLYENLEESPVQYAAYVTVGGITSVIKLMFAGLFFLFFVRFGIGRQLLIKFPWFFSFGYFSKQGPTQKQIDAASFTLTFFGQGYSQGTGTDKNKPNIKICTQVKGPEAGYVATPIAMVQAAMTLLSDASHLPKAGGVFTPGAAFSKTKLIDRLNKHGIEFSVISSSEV
UniProt P60059, sequence (P60059 whole entry, looked up): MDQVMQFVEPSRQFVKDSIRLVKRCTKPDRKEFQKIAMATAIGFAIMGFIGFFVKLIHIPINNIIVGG
UniProt Q9BWF3, sequence (Q9BWF3 whole entry, looked up): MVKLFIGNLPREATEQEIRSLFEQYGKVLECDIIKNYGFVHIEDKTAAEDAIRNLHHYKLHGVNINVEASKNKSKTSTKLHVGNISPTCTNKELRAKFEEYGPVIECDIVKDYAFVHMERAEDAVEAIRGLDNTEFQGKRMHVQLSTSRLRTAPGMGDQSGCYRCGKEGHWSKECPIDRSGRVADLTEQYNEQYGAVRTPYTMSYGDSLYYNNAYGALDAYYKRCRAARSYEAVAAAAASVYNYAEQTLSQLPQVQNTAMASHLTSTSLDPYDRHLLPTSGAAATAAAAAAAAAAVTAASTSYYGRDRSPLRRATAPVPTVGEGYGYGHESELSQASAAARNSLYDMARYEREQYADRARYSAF
UniProt P23921, sequence (P23921 whole entry, looked up): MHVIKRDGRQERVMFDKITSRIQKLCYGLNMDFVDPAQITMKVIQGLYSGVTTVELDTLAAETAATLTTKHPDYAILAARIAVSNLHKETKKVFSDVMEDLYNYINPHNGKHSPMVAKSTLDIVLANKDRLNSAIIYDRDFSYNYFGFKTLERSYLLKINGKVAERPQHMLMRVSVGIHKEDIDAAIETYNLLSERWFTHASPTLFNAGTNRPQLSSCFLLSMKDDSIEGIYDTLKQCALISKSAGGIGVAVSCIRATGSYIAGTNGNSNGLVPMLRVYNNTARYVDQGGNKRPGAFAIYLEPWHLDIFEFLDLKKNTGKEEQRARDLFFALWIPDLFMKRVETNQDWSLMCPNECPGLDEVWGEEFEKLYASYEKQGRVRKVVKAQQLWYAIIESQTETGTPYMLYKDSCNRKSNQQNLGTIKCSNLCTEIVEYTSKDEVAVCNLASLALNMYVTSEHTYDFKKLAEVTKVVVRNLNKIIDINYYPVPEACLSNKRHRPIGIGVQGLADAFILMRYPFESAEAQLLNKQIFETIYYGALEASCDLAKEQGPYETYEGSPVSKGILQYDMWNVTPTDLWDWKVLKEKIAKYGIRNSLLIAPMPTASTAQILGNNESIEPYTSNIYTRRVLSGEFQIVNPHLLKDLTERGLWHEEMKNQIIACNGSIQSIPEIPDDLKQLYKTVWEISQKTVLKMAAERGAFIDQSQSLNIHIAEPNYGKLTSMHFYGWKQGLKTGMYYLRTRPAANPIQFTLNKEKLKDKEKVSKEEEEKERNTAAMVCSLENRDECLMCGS

Target	log2 fold change (vemurafenib)	log2 fold change [1]	log2 fold change (barasertib)	log2 fold change [2]	log2 fold change (volasertib)	log2 fold change [3]	log2 fold change [4]	log2 fold change [5]	log2 fold change (saracatinib)	log2 fold change (sotrastaurin)	log2 fold change (alvocidib)	log2 fold change (Tubastatin A)	log2 fold change [6]	log2 fold change (defactinib)	log2 fold change [7]	log2 fold change (encorafenib)	log2 fold change [8]	log2 fold change (alisertib)	log2 fold change [9]	log2 fold change (gefitinib)
SEC61G (UniProt P60059)	0.015	-0.079	0.175	0.159	0.033	-0.067	-0.118	0.405	-0.276	-0.184	-0.107	0.063	0.09	0.045	0.137	-0.02	0.067	0.053	0.009	0.036
RABEPK (UniProt Q7Z6M1)	-0.024	0.003	-0.066	0.014	-0.006	-0.021	0.015	0.011	-0.02	-0.028	0.03	-0.048	0.004	0.014	-0.025	0.004	0.032	0.002	0	0.01
RALGAPB (UniProt Q86X10)	0.044	0.016	0.103	-0.008	-0.023	-0.013	-0.09	0.07	0.017	0.032	0.02	-0.056	-0.069	0.026	0.012	0.044	0.015	0	0.032	-0.007
SAMHD1 (UniProt Q9Y3Z3)	0.034	0.045	0.007	-0.032	-0.037	0.068	-0.096	0.079	-0.052	0.032	-0.019	-0.072	0.041	-0.021	-0.015	0	0.099	-0.013	0.02	0.044
RRM1 (UniProt P23921)	0.023	0.018	0.011	-0.065	-0.063	0.003	-0.045	-0.031	-0.02	-0.016	-0.004	-0.098	-0.007	0.022	-0.03	0.005	0.098	0.007	0.007	-0.006
RPL31 (UniProt P62899)	0.01	0.004	0.004	0.006	-0.005	-0.013	-0.043	-0.005	0.024	0.014	-0.013	0.032	-0.042	-0.024	0.044	-0.016	0.035	0.033	-0.015	-0.035
SCCPDH (UniProt Q8NBX0)	-0.013	-0.054	0.118	0.128	0.055	-0.107	-0.12	0.233	-0.092	0.094	-0.051	0.044	0.05	0.028	0.333	-0.076	0.129	-0.011	0.005	-0.063
RAB6D (UniProt Q53S08)	0.005	-0.033	0.15	0.289 (active)	0.033	-0.049	-0.065	0.018	-0.053	-0.025	-0.029	0.078	0.024	0.077	0.087	0.023	-0.034	-0.149	0.062	0.027
SEC24D isoform 2 (UniProt O94855)	-0.039	0.027	-0.002	-0.032	-0.032	-0.011	-0.001	-0.009	0.005	-0.025	-0.012	-0.018	0.002	0.012	-0.008	0.029	-0.163	0.005	0.006	0.006
R3HCC1 (UniProt Q9Y3T6)	0.07	0.036	0.009	0.044	-0.015	-0.022	-0.066	0.082	0.029	0.021	-0.019	0.023	0.048	0.055	-0.018	-0.004	-0.04	-0.002	0.003	0.008
RBM4 (UniProt Q9BWF3)	-0.013	-0.042	0.023	-0.053	-0.032	0.045	0.344 (active)	-0.044	-0.013	-0.015	0.16	-0.168	0.013	-0.011	-0.088	0.089	-0.066	0.037	0.006	-0.004
RHAG (UniProt Q02094)	-0.032	-0.116	0.054	-0.16	0.053	-0.003	-0.413 (active)	0.121	0.053	0.029	-0.133	0.031	0.043	-0.043	0.037	0.016	0.02	-0.004	0.046	-0.051
RAD50 isoform 2 (UniProt Q92878)	0.004	0.013	0.025	-0.011	-0.047	0.039	-0.024	-0.024	0	0.036	0.023	-0.137	0.008	0.026	-0.04	0.006	0.108	0.002	0.001	-0.016
RIOK3 (UniProt O14730)	0.021	-0.004	0.004	-0.098	-0.041	-0.032	-0.052	-0.024	-0.03	0.013	-0.04	-0.273 (active)	0.029	0.018	0.12	0.058	0.132	-0.006	0	0.055
RPS4X (UniProt P62701)	0.001	-0.014	-0.033	0.001	-0.007	-0.025	0.242 (active)	-0.059	-0.016	-0.009	0.039	0.032	-0.03	-0.027	0.029	-0.036	0.063	0.004	0.002	-0.028
SCO2 (UniProt O43819)	-0.064	0.054	0.019	-0.075	-0.028	-0.087	-0.235	0.076	-0.046	0.003	-0.009	0.039	0.073	0.008	-0.007	0.027	-0.607 (active)	-0.115	0.046	0.114
